# PubChem BioAssay (NCATS)
# Records with an inconclusive call do not appear. A call without a number means that no potency is given here. Calls of active or inactive are those of the source. The call rests on the fitted dose curve; in most records, active means well fitted inhibition curve with a large enough effect; inconclusive means small, poorly fitted or top-dose-only effect; inactive means flat fitted curve, though single readings scatter.
# Target: Calcium and integrin-binding protein 1 (Homo sapiens) (UniProt Q99828)
# Assay: Primary qHTS for Identification of Calcium Integrin Binding Protein 1 (CIB1) Competitor (AID 1508620)
# Settings: CIB1-GST / FITC-alphaIIb peptide fluorescence polarization; series mostly up to 57.7 µM
# How it was run: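 Fluorescence polarization competition: CIB1-GST (1 uM final) preincubated with compound 15 min at room temperature, then FITC-labeled alphaIIb peptide (100 nM final) added for another 15 min. Polarization read at Ex 480/Em 540.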
# Potency means the concentration at half of the fitted maximal effect.
# Calcium and integrin-binding protein 1 (Homo sapiens), sequence (Q99828 whole entry, looked up): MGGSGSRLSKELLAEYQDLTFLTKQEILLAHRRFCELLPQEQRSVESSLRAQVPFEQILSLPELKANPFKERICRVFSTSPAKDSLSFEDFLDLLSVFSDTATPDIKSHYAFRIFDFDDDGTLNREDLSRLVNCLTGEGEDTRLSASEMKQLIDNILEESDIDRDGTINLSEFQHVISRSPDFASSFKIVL
row,SMILES,Potency
1,Cc1cnc(Nc2cccc(CN3CCOCC3)c2)nc1Nc1cccc(S(=O)(=O)NC(C)(C)C)c1,inactive
2,CC=C(C(=CC)c1ccc(O)cc1)c1ccc(O)cc1,inactive
3,COc1ccc2nc3cc(Cl)ccc3c(Nc3cc(CN4CCCC4)c(O)c(CN4CCCC4)c3)c2n1,inactive
4,O=C(C=Cc1ccc(O)cc1)c1ccc(O)cc1O,inactive
5,Cc1cc(CS(=O)(=O)c2ccccc2)cc(OCc2ccc(CN3CCC[C@H]3CO)cc2)c1,inactive
6,Cc1ccc(C(=O)N(CCCN)[C@@H](c2oc3cc(Cl)ccc3c(=O)c2Cc2ccccc2)C(C)C)cc1,inactive
7,O=c1[nH]nc(OCCCc2ccc(Cl)cc2)c(NCc2cccnc2)c1Br,inactive
8,CC(C)C[C@@H](C(=O)N[C@H](C(=O)OC1CCCC1)c1ccccc1)[C@H](O)C(=O)NO,inactive
9,CCC(=O)NCC[C@@H]1CCc2ccc3c(c21)CCO3,inactive
10,CO[C@H]1/C=C\O[C@@]2(C)Oc3c(C)c(O)c4c(O)c(c(C=NN5CCN(C6CCCC6)CC5)c(O)c4c3C2=O)NC(=O)C(C)=CC=C[C@H](C)[C@H](O)[C@@H](C)[C@@H](O)[C@@H](C)[C@H](OC(C)=O)[C@H]1C,inactive
11,COc1cc(F)c(C(C)C)cc1-c1ccc(C(F)(F)F)cc1CN1C(=O)O[C@H](c2cc(C(F)(F)F)cc(C(F)(F)F)c2)[C@@H]1C,inactive
12,Clc1ccc(COC(Cn2ccnc2)c2ccc(Cl)cc2Cl)c(Cl)c1 (centres undefined),inactive
13,CNc1nc(Nc2ccc(C(=O)N3CCOCC3)cc2OC)ncc1Cl,inactive
14,CN1CC(=O)NC1=NC(=O)Nc1cccc(Cl)c1,inactive
15,COc1cc(Nc2nc3ccccc3nc2NS(=O)(=O)c2ccc(NC(=O)c3ccc(C)c(OC)c3)cc2)cc(OC)c1,inactive
16,CN1CCN(c2cccc(Nc3nc4c(-c5ccc(S(C)(=O)=O)cc5)cccn4n3)c2)CC1,inactive
17,CCOc1ccccc1N=Nc1c(C)[nH]n(-c2nc(-c3ccccc3)cs2)c1=O,inactive

row,SMILES,Potency
1,Cc1cc(-c2ncc(CC(=O)Nc3ccc(-c4cnccn4)cn3)cc2C)ccn1,inactive
2,Cc1cc(OCCCS(C)(=O)=O)cc(C)c1-c1cccc(COc2ccc3c(c2)OC[C@H]3CC(=O)O)c1,inactive
3,Fc1ccc(C(c2ccc(F)cc2)N2CCN(CC=Cc3ccccc3)CC2)cc1,19.2 µM (active)
4,CCOC(=O)[C@H](CCc1ccccc1)N[C@@H](C)C(=O)N1CCCC1C(=O)O (some centres undefined),inactive
5,C[C@@H]1CC=CC=CC=CC=C[C@@H](O[C@@H]2O[C@H](C)[C@@H](O)[C@H](N)[C@H]2O)C[C@@H]2O[C@](O)(C[C@@H](O)C[C@@H]3O[C@@H]3C=CC(=O)O1)C[C@H](O)[C@@H]2C(=O)O,inactive
6,CC1=C(C(=O)Nc2cc3cn[nH]c3cc2F)C(c2ccc(C(F)(F)F)cc2)CC(=O)N1 (centres undefined),inactive
7,CCCC1OC2C[C@@H]3[C@H]4CCC5=CC(=O)C=C[C@]5(C)[C@H]4C(O)C[C@]3(C)[C@]2(C(=O)CO)O1 (some centres undefined),inactive
8,CC[C@]1(O)C[C@H]2CN(CCC3=c4ccccc4=N[C]3[C@@](C(=O)OC)(c3cc4c(cc3OC)N(C)[C@H]3[C@@](O)(C(N)=O)[C@H](O)[C@]5(CC)C=CCN6CC[C@]43[C@@H]65)C2)C1,inactive
9,C[C@@]1(c2cc(-c3cncnc3)c(F)cc2F)CCSC(N)=N1,inactive
10,O=C(NC[C@H](O)CO)c1ccncc1Nc1ccc(I)cc1F,inactive
11,COc1cc(CNC(=O)CCCCC=CC(C)C)ccc1O,inactive
12,CC(C)(O)CC(=O)NCCn1ccc2ncnc(Nc3ccc(Oc4cccc(C(F)(F)F)c4)c(Cl)c3)c21,inactive
13,CCCCCCOC(=O)N=C(N)c1ccc(NCc2nc3cc(C(=O)N(CCC(=O)OCC)c4ccccn4)ccc3n2C)cc1,inactive
14,Cc1nc2c([nH]1)CCN(C(=O)c1ccc(NC(=O)c3ccccc3-c3ccccc3)cc1)c1ccccc1-2,inactive
15,COc1nccc(-c2c(-c3ccc(F)cc3)ncn2C2CCC(O)CC2)n1 (centres undefined),inactive
16,CC[C@H]1OC(=O)[C@H](C)[C@@H](O[C@H]2C[C@@](C)(OC)[C@@H](O)[C@H](C)O2)[C@H](C)[C@@H](O[C@@H]2O[C@H](C)C[C@H](N(C)C)[C@H]2O)[C@](C)(O)C[C@H](C)C(=NOCOCCOC)[C@H](C)[C@@H](O)[C@]1(C)O,inactive
17,CCC[C@@H](NC(=O)[C@@H]1[C@H]2CCC[C@@H]2CN1C(=O)[C@@H](NC(=O)[C@@H](NC(=O)c1cnccn1)C1CCCCC1)C(C)(C)C)C(=O)C(=O)NC1CC1,inactive
